Screen size: about 39,000 compounds; about 3,300 (8.5%) were called active. Many of the other results were omitted from the sample, so actives are more common in it than they were.
Tested on: HepG2
Assay: cytotoxicity call (relative viability < 0.9)
Conditions: 10 µM

Compound	cytotoxicity call
C[C@@H]1CN([C@H](C)CO)C(=O)c2cc(NS(=O)(=O)c3ccc(Cl)cc3)ccc2O[C@@H](C)CCCCO[C@H]1CN(C)S(=O)(=O)c1ccc(F)cc1	active
C[C@@H]1CCCCO[C@@H](CN(C)Cc2ccc(C(F)(F)F)cc2)[C@H](C)CN([C@@H](C)CO)C(=O)c2cc(NC(=O)Cc3ccccc3)ccc2O1	inactive
COc1ccc(S(=O)(=O)Nc2ccc3c(c2)C(=O)N([C@H](C)CO)C[C@@H](C)[C@H](CN(C)C(=O)C2CCCCC2)OCCCC[C@@H](C)O3)cc1	inactive
Cc1ccc(S(=O)(=O)Nc2ccc3c(c2)C(=O)N([C@@H](C)CO)C[C@@H](C)[C@@H](CN(C)C(=O)Nc2ccccc2)OCCCC[C@H](C)O3)cc1	inactive
C[C@@H]1CN([C@H](C)CO)C(=O)c2cc(NC(=O)Cc3ccccc3)ccc2O[C@@H](C)CCCCO[C@@H]1CN(C)Cc1ccc(C(F)(F)F)cc1	inactive
COc1ccc(-c2cnc3c(c2)C(=O)N([C@H](C)CO)C[C@@H](C)[C@H](CN(C)C(=O)Cc2ccccn2)O3)cc1	inactive
N#C/C(=N\O)C(=O)c1ccco1	inactive
C[C@H](CO)N1C[C@H](C)[C@@H](CN(C)Cc2ccc(C(=O)Nc3ccccc3N)cc2)Oc2ccc(NC(=O)NC3CCCCC3)cc2CC1=O	inactive
C[C@@H]1CN([C@@H](C)CO)C(=O)Cc2cc(NC(=O)c3ccncc3)ccc2O[C@@H]1CN(C)Cc1ccc(-c2ccccc2)cc1	inactive
COCC(=O)Nc1ccc2c(c1)[C@@H]1C[C@@H](CC(=O)N3CCOCC3)O[C@@H](CO)[C@@H]1O2	inactive
C[C@@H]1CCCCO[C@@H](CN(C)C(=O)Nc2ccccc2)[C@H](C)CN([C@H](C)CO)C(=O)c2cc(NS(=O)(=O)c3ccccc3)ccc2O1	inactive
O=S(=O)(O)NC1CCCCC1 [listing 2 of 2 here]	active
C[C@H]1CCCCO[C@H](CN(C)C(=O)Nc2ccc(C(F)(F)F)cc2)[C@@H](C)CN([C@@H](C)CO)C(=O)c2cc(NC(=O)Nc3ccccc3)ccc2O1	inactive
O=C(O)c1cc(O)c2c(c1)C(C1c3cc(C(=O)O)cc(O)c3C(=O)c3c(OC4OC(CO)C(O)C(O)C4O)cccc31)c1cccc(OC3OC(CO)C(O)C(O)C3O)c1C2=O (centres undefined)	active
C[C@@H]1CN([C@@H](C)CO)C(=O)Cc2cc(NC(=O)Cc3ccccc3)ccc2O[C@H]1CN(C)Cc1ccc(C(F)(F)F)cc1	inactive
C[C@H](CO)N1C[C@H](C)[C@@H](CN(C)C(=O)Nc2cccc(Cl)c2Cl)OCc2ccccc2-c2ccccc2C1=O	inactive
CN1CCN(C(=O)C[C@H]2CC[C@@H]3[C@H](COC[C@@H](O)CN3C(=O)C3CC3)O2)CC1	inactive
C/C=C/c1ccc([C@@H]2[C@H](CO)N(S(=O)(=O)CC)C23CN(C(=O)CN(C)C)C3)cc1	inactive
COc1ccccc1OCC(O)CN1CCN(CC(=O)Nc2c(C)cccc2C)CC1.Cl.Cl (centres undefined)	inactive
C=C(C)[C@H]1CC=C(C)CC1	inactive
C[C@H]1CN([C@@H](C)CO)C(=O)Cc2cc(NC(=O)Cn3cnnn3)ccc2O[C@H]1CN(C)C(=O)Nc1ccc2c(c1)OCO2	inactive
CCS(=O)(=O)N1C[C@]2(C1)CN([C@H](CO)c1[nH]c3cc(ccc3c12)OC)S(=O)(=O)c1ccc(cc1)C	inactive

Compound	cytotoxicity call
COc1ccc(S(=O)(=O)Nc2ccc3c(c2)C(=O)N([C@@H](C)CO)C[C@@H](C)[C@@H](CN(C)C(=O)CCC(F)(F)F)OCCCC[C@@H](C)O3)cc1	inactive
C[C@H](CO)N1C[C@H](C)[C@H](CN(C)C(=O)C2CCCCC2)OCCCC[C@H](C)Oc2ccc(NC(=O)c3ccccc3)cc2C1=O	inactive
C[C@@H]1CN([C@@H](C)CO)C(=O)c2cccc(NS(=O)(=O)c3cccs3)c2O[C@@H]1CN(C)Cc1ccc(Oc2ccccc2)cc1	inactive
COc1ccc(S(=O)(=O)Nc2ccc3c(c2)CC(=O)N([C@@H](C)CO)C[C@@H](C)[C@@H](CN(C)Cc2ccc(Cl)c(Cl)c2)O3)cc1	active
COC(=O)CCC(C)C1CCC2C3CCC4CC(O)CCC4(C)C3CC(O)C12C (centres undefined)	inactive
COc1cccc(C(=O)Nc2ccc3c(c2)C(=O)N(C)[C@@H]2CC[C@H](CC(=O)NCC4CC4)O[C@@H]2CO3)c1	active
Cc1ccc(S(=O)(=O)N(C)C[C@H]2Oc3ccc(NC(=O)NC(C)C)cc3CC(=O)N([C@H](C)CO)C[C@@H]2C)cc1	inactive
O=C(C[C@@H]1C[C@H]2c3cc(NS(=O)(=O)c4ccc(F)cc4)ccc3O[C@H]2[C@@H](CO)O1)NCc1ccccc1F	inactive
Cc1nsc(-c2ccccc2)n1	inactive
COc1ccc(NC(=O)Nc2ccc3c(c2)C(=O)N([C@@H](C)CO)C[C@H](C)[C@H](CN(C)Cc2ccc(C(=O)O)cc2)OCCCC[C@H](C)O3)cc1	inactive
COc1ccc(C(=O)CCC(=O)O)c2ccccc12	active
C[C@H]1CN([C@@H](C)CO)C(=O)Cc2cc(NC(=O)Nc3ccccc3)ccc2O[C@@H]1CN(C)Cc1ccc(Oc2ccccc2)cc1	active
C=CCC[C@@H](Cc1ccc(F)cc1)C(=O)OC[C@@H]1CCCN1C(=O)[C@H](CC=C)CC(=O)N(CCO)Cc1ccccc1	inactive
C[C@@H]1CCCCO[C@@H](CN(C)Cc2ccccc2)[C@H](C)CN([C@H](C)CO)C(=O)c2cc(NC(=O)C3CCCCC3)ccc2O1	inactive
C[C@H]1CCc2[nH]c3ccccc3c2C1	active
Cc1ccc(S(=O)(=O)N(C)C[C@@H]2Oc3ncc(C#CCC(C)C)cc3C(=O)N([C@H](C)CO)C[C@@H]2C)cc1	inactive
COc1ccc(NC(=O)Nc2ccc3c(c2)C(=O)N([C@@H](C)CO)C[C@@H](C)[C@H](CN(C)Cc2ccccc2)OCCCC[C@@H](C)O3)cc1	inactive
C[C@@H]1CN([C@@H](C)CO)C(=O)c2cc(NS(=O)(=O)c3ccc(Cl)cc3)ccc2O[C@@H](C)CCCCO[C@@H]1CN(C)S(=O)(=O)c1cccs1	inactive
Cc1ccc(S(=O)(=O)Nc2ccc3c(c2)CC(=O)N([C@@H](C)CO)C[C@H](C)[C@@H](CN(C)Cc2ccc(C(F)(F)F)cc2)O3)cc1	active
C[C@@H]1CCCCO[C@H](CN(C)C(=O)Nc2ccc(C(F)(F)F)cc2)[C@H](C)CN([C@@H](C)CO)C(=O)c2cc(NC(=O)Nc3ccccc3)ccc2O1	inactive
C[C@@H]1CN([C@@H](C)CO)C(=O)c2cccc(NC(=O)Nc3cccc4ccccc34)c2O[C@H]1CN(C)S(=O)(=O)c1cccs1	inactive
O=C(C[C@H]1C[C@H]2c3cc(NS(=O)(=O)c4ccc(F)cc4)ccc3O[C@H]2[C@H](CO)O1)NCc1ccccc1	inactive

Compound	cytotoxicity call
C[C@@H]1CN([C@@H](C)CO)C(=O)Cc2cc(NS(=O)(=O)c3cccs3)ccc2O[C@H]1CN(C)S(=O)(=O)c1ccc(F)cc1	inactive
C[C@@H]1CN([C@@H](C)CO)C(=O)c2cc(NC(=O)CCC(F)(F)F)ccc2O[C@@H](C)CCCCO[C@@H]1CN(C)C(=O)Nc1cccc2ccccc12	inactive
COc1cccc(NC(=O)N(C)C[C@@H]2Oc3cc(C#Cc4ccncc4)ccc3S(=O)(=O)N([C@@H](C)CO)C[C@H]2C)c1	active
C[C@H]1CN([C@@H](C)CO)C(=O)c2cc(NC(=O)Nc3cccc4ccccc34)ccc2O[C@@H]1CN(C)Cc1ccc(Oc2ccccc2)cc1	active
C[C@@H]1CN([C@@H](C)CO)C(=O)c2cc(NC(=O)Nc3ccc4c(c3)OCO4)ccc2O[C@@H](C)CCCCO[C@H]1CN(C)Cc1ccncc1	inactive
C[C@@H]1CN([C@H](C)CO)C(=O)c2cc(NS(C)(=O)=O)ccc2O[C@@H](C)CCCCO[C@H]1CN(C)CC1CC1	inactive
C[C@H](CO)N1C[C@H](C)[C@@H](CN(C)Cc2ccc(C(=O)Nc3ccccc3N)cc2)Oc2ccc(NC(=O)Nc3ccc4c(c3)OCO4)cc2CC1=O	inactive
C[C@@H]1CCCCO[C@H](CN(C)Cc2ccc(C(F)(F)F)cc2)[C@H](C)CN([C@H](C)CO)C(=O)c2cc(NC(=O)Nc3ccc(F)cc3)ccc2O1	active
C[C@H]1CN([C@@H](C)CO)C(=O)Cc2cc(NC(=O)Nc3ccc4c(c3)OCO4)ccc2O[C@H]1CN(C)C(=O)Nc1ccc(C(F)(F)F)cc1	active
COc1ccccc1OC[C@@H](O)COC(N)=O	inactive
CCCN(CCC)S(=O)(=O)c1ccc(C(=O)N(c2cccc(SC)c2)[C@H]2OC(=O)c3ccccc32)cc1	inactive
CO[C@H]1CN(C)C(=O)c2cc(NS(=O)(=O)c3ccccc3)ccc2OC[C@H](C)N(C(=O)NC(C)C)C[C@@H]1C	inactive
COc1ccc(S(=O)(=O)Nc2ccc3c(c2)C(=O)N([C@H](C)CO)C[C@@H](C)[C@@H](CN(C)C(=O)Nc2cccc4ccccc24)O3)cc1	inactive
C[C@H]1CN([C@@H](C)CO)C(=O)Cc2cc(NC(=O)Cc3ccccc3)ccc2O[C@H]1CN(C)Cc1ccc(Oc2ccccc2)cc1	active
O=C(C=Cc1ccccc1)c1ccc(O)cc1	active
O=C(O)CCCN=C1NC(=O)CC(=O)N1	inactive
O=S(=O)(O)NC1CCCCC1 [listing 1 of 2 here]	inactive
CCS(=O)(=O)N(C)C[C@H]1OCc2ccccc2-c2c(n(C)c3ccccc23)C(=O)N([C@H](C)CO)C[C@H]1C	inactive
O=C1c2ccccc2C(=O)C1c1ccc(Cl)cc1	inactive
C[C@@H]1CN([C@@H](C)CO)C(=O)c2cc(NC(=O)Cc3ccccc3)ccc2O[C@@H](C)CCCCO[C@@H]1CN(C)S(=O)(=O)c1ccc(F)cc1	inactive

From the antibiotic and cytotoxicity screens of Wong et al. (2023)
